# Results published in PubChem BioAssay (EPA / NIEHS).
# Inconclusive results are not listed. Active and inactive are the calls of the source. Rule for the calls: active = hit-call score of the fitted dose curve at least 0.9, where 1 is the maximum; inconclusive = response in the unintended direction; inactive = score below 0.9.
# Tests used:
# [1] = target: human Thromboxane A2 Receptor (TXA2), TBXA2R (gene 6915) (UniProt P21731); experiment: NVS_GPCR_hTXA2: NovaScreen (NVS) G Protein-Coupled Receptor Assay for human Thromboxane A2 Receptor (TXA2) (AID 2283282);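 note: actives reduce bound radioligand signal relative to DMSO baseline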
# Outline: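 Cell-free radioligand binding on membrane protein from human platelets; radioligand displacement read by filter-based scintillation counting after 1 h. Primary screen in duplicate at 25 uM, actives then run in concentration series; loss of signal versus DMSO.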
# [2] = target: human Dopamine Receptor D4.4 (DRD4.4), DRD4 (gene 1815) (UniProt P21917); experiment: NVS_GPCR_hDRD4.4: NovaScreen (NVS) G Protein-Coupled Receptor Assay for human Dopamine Receptor D4.4 (DRD4.4) (AID 2283264)
# Outline: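 Filter-binding assay with a tritiated or iodinated ligand, cell-free receptor prepared from CHO, 1 hour. Loss of bound radioactivity versus DMSO; single 25 uM duplicate screen, then concentration-response for actives.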
# [3] = target: human Dopamine Receptor D2 (DRD2), DRD2 (gene 1813) (UniProt P14416); experiment: NVS_GPCR_hDRD2s: NovaScreen (NVS) G Protein-Coupled Receptor Assay for human Dopamine Receptor D2 (DRD2) (AID 2283266)
# Outline: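 Test compound (25 uM, duplicate in the primary screen; concentration series at follow-up) competed with radioligand for human DRD2 in CHO-derived membrane protein. Filter-based scintillation counting was done 1.5 hours after dosing, with loss of signal analysed against DMSO.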
# [4] = target: human Histamine 1 Receptor (H1), HRH1 (gene 3269) (UniProt P35367); experiment: NVS_GPCR_hH1: NovaScreen (NVS) G Protein-Coupled Receptor Assay for human Histamine 1 Receptor (H1) (AID 2283268)
# Outline: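 Filter-based scintillation detection of radioligand binding to human H1, 1 h incubation; chemicals screened in duplicate at 25 uM, then concentration-response; signal loss relative to DMSO taken as activity.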
# [5] = target: D(1A) dopamine receptor (Homo sapiens) (UniProt P21728); experiment: NVS_GPCR_hDRD1: NovaScreen (NVS) G Protein-Coupled Receptor Assay for human Dopamine Receptor D1 (DRD1) (AID 2283269)
# Outline: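 Extracted HEK293 DRD1 is incubated 1 h with compound and a tritiated or iodinated radioligand, then filtered and counted. Screening runs 25 uM in duplicate with on-plate positive and negative controls.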
# [6] = target: Muscarinic acetylcholine receptor M1 (Homo sapiens) (UniProt P11229); experiment: NVS_GPCR_hM1: NovaScreen (NVS) G Protein-Coupled Receptor Assay for human Muscarinic, M1 Receptor (AID 2283270)
# Outline: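 Actives from a duplicate 25 uM single-point screen were retested in concentration series. Binding measured as displacement of a radioligand from CHO-derived receptor preparation, 1 h incubation, filtration and scintillation counting, analysed as signal loss against DMSO.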
# [7] = target: human Leukotriene B4 Receptor 1 (LTB4-BLT1), LTB4R (gene 1241) (UniProt Q15722); experiment: NVS_GPCR_hLTB4_BLT1: NovaScreen (NVS) G Protein-Coupled Receptor Assay for human Leukotriene B4 Receptor 1 (LTB4-BLT1) (AID 2283271)
# Outline: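 Cell-free human neutrophil receptor preparation, 1 h exposure, radioligand binding read by filter scintillation counting. Single 25 uM duplicate screen, then concentration series topping at 50 uM; binding loss scored against DMSO baseline.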
# [8] = target: Muscarinic acetylcholine receptor M3 (Homo sapiens) (UniProt P20309); experiment: NVS_GPCR_hM3: NovaScreen (NVS) G Protein-Coupled Receptor Assay for human Muscarinic, M3 Receptor (AID 2283272)
# Outline: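 Radioligand displacement binding on human M3 receptor in CHO-derived membranes, 1 h incubation, filter-based scintillation counting. Primary screen in duplicate at 25 uM; actives followed up in concentration series; loss of signal versus DMSO.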
# [9] = target: Muscarinic acetylcholine receptor M2 (Homo sapiens) (UniProt P08172); experiment: NVS_GPCR_hM2: NovaScreen (NVS) G Protein-Coupled Receptor Assay for human Muscarinic, M2 Receptor (AID 2283273)
# Outline: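 CHO-expressed human M2 receptor preparation, competitive displacement of a radioligand read by filter-based scintillation counting after 1 h. Single 25 uM duplicate screen, then concentration-response follow-up of actives; DMSO baseline.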
# [10] = target: human Muscarinic, M4 Receptor, CHRM4 (gene 1132) (UniProt P08173); experiment: NVS_GPCR_hM4: NovaScreen (NVS) G Protein-Coupled Receptor Assay for human Muscarinic, M4 Receptor (AID 2283274)
# Outline: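 Filter-based scintillation counting of radioligand bound to CHO-expressed human M4 preparations after 1 h; loss of signal fitted versus DMSO. Initial duplicate testing at 25 uM, concentration-response follow-up for actives.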
# [11] = target: human Opioid Receptor Delta 1 (Opiate D1), OPRD1 (gene 4985) (UniProt P41143); experiment: NVS_GPCR_hOpiate_D1: NovaScreen (NVS) G Protein-Coupled Receptor Assay for human Opioid Receptor Delta 1 (Opiate D1) (AID 2283280)
# Outline: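 Membrane preparations from CHO cells bearing the human receptor were incubated 1 h with test chemical, and bound radioligand was counted after filtration. Actives from 25 uM duplicate screening were retested in concentration-response.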
# [12] = target: human Adrenergic, Beta 3 Receptor (Adrb3), ADRB3 (gene 155) (UniProt P13945); experiment: NVS_GPCR_hAdrb3: NovaScreen (NVS) G Protein-Coupled Receptor Assay for human Adrenergic, Beta 3 Receptor (Adrb3) (AID 2283262)
# Outline: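 A cell-free filter binding assay read by scintillation counting, with displacement of a specific radioligand measured after 1 hour. The receptor source was SK-N-MC extracts (cells pretreated with isoproterenol and 8-bromo-cAMP). Compounds were first tested at 25 uM in duplicate and then in concentration series.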
# [13] = target: Neuropeptide Y receptor type 2 (Homo sapiens) (UniProt P49146); experiment: NVS_GPCR_hNPY2: NovaScreen (NVS) G Protein-Coupled Receptor Assay for human Neuropeptide Receptor Y2 (NPY2) (AID 2283277)
# Outline: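 Chemicals were first tested in duplicate at 25 uM, then actives in singleton concentration series to 50 uM. Tracer binding to SK-N-MC-derived protein measured cell-free after 1 h via filter scintillation; signal loss relative to DMSO.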
# [14] = target: human Neurokinin, NK2 Receptor, TACR2 (gene 6865) (UniProt P21452); experiment: NVS_GPCR_hNK2: NovaScreen (NVS) G Protein-Coupled Receptor Assay for human Neurokinin, NK2 Receptor (AID 2283278);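 note: actives reduce bound radioligand signal relative to DMSO baseline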
# Outline: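 Test chemicals displace a radioligand from receptor prepared from CHO cells in a cell-free format, read after 4 hours by scintillation counting on filters. Screening starts at 25 uM in duplicate, and active chemicals then go to concentration series.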
# [15] = target: human Orphanin, Opioid Related Nociceptin Receptor 1 (ORL1), OPRL1 (gene 4987) (UniProt P41146); experiment: NVS_GPCR_hORL1: NovaScreen (NVS) G Protein-Coupled Receptor Assay for human Orphanin, Opioid Related Nociceptin Receptor 1 (ORL1) (AID 2283283)
# Outline: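 Cell-free binding using HEK293-derived receptor protein: radioligand displacement measured by filter scintillation 1 hour after dosing. Primary testing at 25 uM in duplicate, followed by singleton concentration series up to 50 uM; DMSO served as negative control.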
# [16] = target: human Endothelin Receptor Type B (ETB), EDNRB (gene 1910) (UniProt P24530); experiment: NVS_GPCR_hETB: NovaScreen (NVS) G Protein-Coupled Receptor Assay for human Endothelin Receptor Type B (ETB) (AID 2283267)
# Outline: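 Filter-based scintillation readout of radioligand displacement, 4 h, using membranes from human astrocytoma cells. Actives from a 25 uM duplicate screen were retested in concentration-response (top 50 uM) relative to DMSO baseline.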
# [17] = target: human Neurotensin Receptor (NTS), NTSR1 (gene 4923) (UniProt P30989); experiment: NVS_GPCR_hNTS: NovaScreen (NVS) G Protein-Coupled Receptor Assay for human Neurotensin Receptor (NTS) (AID 2283279)
# Outline: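 Compounds competed with a radiolabelled ligand for binding to CHO-derived human neurotensin receptor; bound signal counted after filtration, 1 h. Screened first at a single concentration of 25 uM in duplicate, then concentration series to 50 uM maximum for actives.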
# Chain of human Dopamine Receptor D2 (DRD2), DRD2 (gene 1813) (P14416 whole entry, looked up): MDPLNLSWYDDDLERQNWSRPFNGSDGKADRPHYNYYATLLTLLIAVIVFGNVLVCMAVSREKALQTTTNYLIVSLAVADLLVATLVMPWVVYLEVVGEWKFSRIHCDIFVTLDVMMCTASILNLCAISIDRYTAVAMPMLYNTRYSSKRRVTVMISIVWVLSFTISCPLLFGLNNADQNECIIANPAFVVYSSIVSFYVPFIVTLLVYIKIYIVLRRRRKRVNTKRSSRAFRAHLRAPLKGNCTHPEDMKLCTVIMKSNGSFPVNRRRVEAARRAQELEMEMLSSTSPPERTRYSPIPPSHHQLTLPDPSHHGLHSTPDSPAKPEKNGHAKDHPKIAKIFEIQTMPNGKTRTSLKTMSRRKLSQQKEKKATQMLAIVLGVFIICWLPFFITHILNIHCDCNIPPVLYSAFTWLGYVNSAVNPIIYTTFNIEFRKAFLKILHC
# Chain of human Thromboxane A2 Receptor (TXA2), TBXA2R (gene 6915) (P21731 whole entry, looked up): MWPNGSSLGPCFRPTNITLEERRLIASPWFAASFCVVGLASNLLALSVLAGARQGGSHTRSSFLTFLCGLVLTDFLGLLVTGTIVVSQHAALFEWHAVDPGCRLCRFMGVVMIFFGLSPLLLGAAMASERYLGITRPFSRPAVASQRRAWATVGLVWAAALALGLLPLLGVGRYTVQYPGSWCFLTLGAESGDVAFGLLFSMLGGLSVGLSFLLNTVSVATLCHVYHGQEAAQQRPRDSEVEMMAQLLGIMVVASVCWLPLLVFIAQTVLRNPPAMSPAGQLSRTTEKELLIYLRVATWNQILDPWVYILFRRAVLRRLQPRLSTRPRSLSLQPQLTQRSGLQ
# Chain of Muscarinic acetylcholine receptor M3 (Homo sapiens) (P20309 whole entry, looked up): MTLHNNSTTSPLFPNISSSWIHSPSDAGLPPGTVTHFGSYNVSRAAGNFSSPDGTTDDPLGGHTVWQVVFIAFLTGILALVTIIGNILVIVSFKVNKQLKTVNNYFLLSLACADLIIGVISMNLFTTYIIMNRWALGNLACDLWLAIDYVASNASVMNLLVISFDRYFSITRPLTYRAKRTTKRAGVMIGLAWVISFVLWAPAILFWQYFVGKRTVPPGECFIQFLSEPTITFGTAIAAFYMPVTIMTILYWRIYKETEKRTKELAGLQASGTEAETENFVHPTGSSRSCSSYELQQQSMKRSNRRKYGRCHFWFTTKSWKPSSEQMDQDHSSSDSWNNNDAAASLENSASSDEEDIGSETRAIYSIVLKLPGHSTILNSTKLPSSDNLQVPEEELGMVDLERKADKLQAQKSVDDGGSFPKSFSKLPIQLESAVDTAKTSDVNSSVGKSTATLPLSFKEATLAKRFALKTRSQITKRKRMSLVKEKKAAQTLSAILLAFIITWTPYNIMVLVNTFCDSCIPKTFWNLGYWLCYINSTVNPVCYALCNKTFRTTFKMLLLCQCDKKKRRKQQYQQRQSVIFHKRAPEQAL
# Chain of human Muscarinic, M4 Receptor, CHRM4 (gene 1132) (P08173 whole entry, looked up): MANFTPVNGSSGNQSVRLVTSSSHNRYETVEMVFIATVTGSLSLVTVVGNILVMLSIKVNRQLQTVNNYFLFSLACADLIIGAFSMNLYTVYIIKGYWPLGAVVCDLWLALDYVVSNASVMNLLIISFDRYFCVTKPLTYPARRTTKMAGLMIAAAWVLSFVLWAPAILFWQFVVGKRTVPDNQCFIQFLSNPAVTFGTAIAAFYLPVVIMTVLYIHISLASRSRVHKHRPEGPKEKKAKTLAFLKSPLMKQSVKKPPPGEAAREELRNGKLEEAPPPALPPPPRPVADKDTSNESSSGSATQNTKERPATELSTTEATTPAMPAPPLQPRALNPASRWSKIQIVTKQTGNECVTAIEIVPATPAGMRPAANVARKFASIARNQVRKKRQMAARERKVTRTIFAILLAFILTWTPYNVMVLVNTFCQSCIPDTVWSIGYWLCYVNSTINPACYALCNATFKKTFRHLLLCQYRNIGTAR
# Chain of human Histamine 1 Receptor (H1), HRH1 (gene 3269) (P35367 whole entry, looked up): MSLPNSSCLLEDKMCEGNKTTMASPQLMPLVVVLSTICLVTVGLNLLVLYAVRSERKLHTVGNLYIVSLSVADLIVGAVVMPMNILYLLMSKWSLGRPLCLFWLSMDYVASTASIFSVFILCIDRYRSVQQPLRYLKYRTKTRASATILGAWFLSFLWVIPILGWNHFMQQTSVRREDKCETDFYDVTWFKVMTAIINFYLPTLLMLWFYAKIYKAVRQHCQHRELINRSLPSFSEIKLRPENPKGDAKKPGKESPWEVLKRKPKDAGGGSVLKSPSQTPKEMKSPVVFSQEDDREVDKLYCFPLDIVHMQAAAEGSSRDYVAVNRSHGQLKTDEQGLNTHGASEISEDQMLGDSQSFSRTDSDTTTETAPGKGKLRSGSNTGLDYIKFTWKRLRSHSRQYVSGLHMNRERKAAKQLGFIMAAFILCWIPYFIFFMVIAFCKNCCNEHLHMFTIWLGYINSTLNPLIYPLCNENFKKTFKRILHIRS
# Chain of Muscarinic acetylcholine receptor M2 (Homo sapiens) (P08172 whole entry, looked up): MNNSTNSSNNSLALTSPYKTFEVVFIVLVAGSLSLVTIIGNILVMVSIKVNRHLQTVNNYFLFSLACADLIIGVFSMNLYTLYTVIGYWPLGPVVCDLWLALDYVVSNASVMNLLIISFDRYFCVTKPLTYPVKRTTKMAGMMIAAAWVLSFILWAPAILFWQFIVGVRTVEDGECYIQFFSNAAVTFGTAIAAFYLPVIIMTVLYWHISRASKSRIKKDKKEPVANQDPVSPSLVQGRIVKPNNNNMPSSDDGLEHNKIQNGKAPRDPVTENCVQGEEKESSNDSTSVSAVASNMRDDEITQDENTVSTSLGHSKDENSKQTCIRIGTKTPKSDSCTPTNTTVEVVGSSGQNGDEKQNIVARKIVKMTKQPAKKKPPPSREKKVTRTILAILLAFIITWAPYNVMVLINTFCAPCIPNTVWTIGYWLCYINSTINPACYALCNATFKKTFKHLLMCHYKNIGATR
# Chain of D(1A) dopamine receptor (Homo sapiens) (P21728 whole entry, looked up): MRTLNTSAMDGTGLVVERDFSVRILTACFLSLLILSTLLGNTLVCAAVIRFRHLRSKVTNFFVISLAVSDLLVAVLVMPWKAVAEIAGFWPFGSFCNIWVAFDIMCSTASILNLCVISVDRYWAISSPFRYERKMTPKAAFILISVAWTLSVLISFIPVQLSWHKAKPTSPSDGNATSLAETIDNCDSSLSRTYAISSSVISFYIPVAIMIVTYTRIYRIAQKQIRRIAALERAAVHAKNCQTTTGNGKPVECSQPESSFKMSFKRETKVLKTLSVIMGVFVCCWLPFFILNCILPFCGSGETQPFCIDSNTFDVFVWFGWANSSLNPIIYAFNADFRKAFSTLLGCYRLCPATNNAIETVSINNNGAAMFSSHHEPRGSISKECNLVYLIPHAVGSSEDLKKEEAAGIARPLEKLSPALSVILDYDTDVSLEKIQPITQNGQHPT
# Chain of human Neurokinin, NK2 Receptor, TACR2 (gene 6865) (P21452 whole entry, looked up): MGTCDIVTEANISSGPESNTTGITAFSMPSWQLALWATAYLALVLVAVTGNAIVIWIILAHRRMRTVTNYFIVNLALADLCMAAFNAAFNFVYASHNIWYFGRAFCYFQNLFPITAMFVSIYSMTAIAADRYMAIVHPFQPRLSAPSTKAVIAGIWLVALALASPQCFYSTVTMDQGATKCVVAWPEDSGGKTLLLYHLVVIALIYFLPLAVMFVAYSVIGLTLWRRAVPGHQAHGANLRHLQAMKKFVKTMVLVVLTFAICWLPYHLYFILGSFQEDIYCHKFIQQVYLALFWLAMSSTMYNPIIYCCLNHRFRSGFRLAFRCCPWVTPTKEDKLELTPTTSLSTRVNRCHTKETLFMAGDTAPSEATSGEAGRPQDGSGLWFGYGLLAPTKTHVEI
# Chain of human Opioid Receptor Delta 1 (Opiate D1), OPRD1 (gene 4985) (P41143 whole entry, looked up): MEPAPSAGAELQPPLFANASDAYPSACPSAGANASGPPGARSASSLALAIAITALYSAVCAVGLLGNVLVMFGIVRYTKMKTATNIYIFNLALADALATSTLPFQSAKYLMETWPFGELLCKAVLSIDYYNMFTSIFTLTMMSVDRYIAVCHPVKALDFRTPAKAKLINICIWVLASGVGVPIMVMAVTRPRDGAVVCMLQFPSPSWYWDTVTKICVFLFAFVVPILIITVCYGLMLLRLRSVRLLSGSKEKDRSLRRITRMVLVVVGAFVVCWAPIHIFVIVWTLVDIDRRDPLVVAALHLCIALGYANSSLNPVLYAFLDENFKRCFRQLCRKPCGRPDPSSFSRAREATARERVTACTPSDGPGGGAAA
# Chain of human Leukotriene B4 Receptor 1 (LTB4-BLT1), LTB4R (gene 1241) (Q15722 whole entry, looked up): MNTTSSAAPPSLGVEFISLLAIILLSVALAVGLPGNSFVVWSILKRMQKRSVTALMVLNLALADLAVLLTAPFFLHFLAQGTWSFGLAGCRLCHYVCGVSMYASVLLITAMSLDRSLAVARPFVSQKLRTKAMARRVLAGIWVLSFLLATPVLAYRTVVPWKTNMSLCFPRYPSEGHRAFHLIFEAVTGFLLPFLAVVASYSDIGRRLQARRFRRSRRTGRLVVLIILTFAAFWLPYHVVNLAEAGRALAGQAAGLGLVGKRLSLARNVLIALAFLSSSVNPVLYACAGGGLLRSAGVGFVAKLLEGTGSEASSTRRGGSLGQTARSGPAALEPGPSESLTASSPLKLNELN
# Chain of Muscarinic acetylcholine receptor M1 (Homo sapiens) (P11229 whole entry, looked up): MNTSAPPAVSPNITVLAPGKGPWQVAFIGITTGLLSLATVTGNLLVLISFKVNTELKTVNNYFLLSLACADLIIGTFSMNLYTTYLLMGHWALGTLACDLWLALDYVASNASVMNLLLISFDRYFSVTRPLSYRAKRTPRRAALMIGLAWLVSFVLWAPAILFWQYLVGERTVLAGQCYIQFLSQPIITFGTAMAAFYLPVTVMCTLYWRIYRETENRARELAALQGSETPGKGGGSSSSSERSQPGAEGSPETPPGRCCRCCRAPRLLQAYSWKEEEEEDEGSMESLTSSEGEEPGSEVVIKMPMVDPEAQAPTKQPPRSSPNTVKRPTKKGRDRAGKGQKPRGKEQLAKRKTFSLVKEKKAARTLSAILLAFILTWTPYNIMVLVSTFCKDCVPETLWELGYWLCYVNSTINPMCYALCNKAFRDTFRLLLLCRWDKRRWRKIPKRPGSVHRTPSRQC
smiles,measurement,setting,value
Cc1c(-c2cccnc2)c2ccccc2n1CCCCC(=O)O,AC50,[1],5820 nM (active)
O=c1[nH]c2ccc(S(=O)CCN3CCC(Cc4ccc(F)cc4)CC3)cc2o1 (stereo unspecified),AC50,[2],2510 nM (active)
same,AC50,[3],13500 nM (active)
same,AC50,[4],522 nM (active)
same,AC50,[5],1230 nM (active)
CCCN(C1CCN(C(=O)C2CCNCC2)CC1)[C@@H]1CCc2ccc(OC)cc2C1,AC50,[3],18800 nM (active)
same,AC50,[4],12100 nM (active)
same,AC50,[6],2.29 nM (active)
same,outcome,[7],inactive
same,AC50,[8],4.53 nM (active)
same,AC50,[9],5.39 nM (active)
same,AC50,[10],6.83 nM (active)
CCC(C)(C)C(=O)O[C@H]1C[C@@H](C)C=C2C=C[C@H](C)[C@H](CC[C@@H]3C[C@@H](O)CC(=O)O3)[C@H]21,outcome,[3],inactive
same,outcome,[5],inactive
same,outcome,[11],inactive
same,outcome,[1],inactive
Cc1ccc(S(=O)(=O)O)cc1C,outcome,[7],inactive
CC(C)CC(C)(O)C#CC(C)(O)CC(C)C (stereo unspecified),outcome,[12],inactive
CC(C)c1cccc(C(C)C)c1N1C(=O)c2ccc(O)cc2C1=O,outcome,[13],inactive
same,AC50,[1],7400 nM (active)
COCCOc1cc2cc(C(=O)NC3CCN(C(C)C)CC3)n(CC(=O)Nc3ccc(Cl)cn3)c2cn1,outcome,[10],inactive
same,outcome,[14],inactive
O=C(O)CC(O)C(=O)O (stereo unspecified),outcome,[9],inactive
same,outcome,[11],inactive
same,outcome,[15],inactive
O=P(OC(CCl)CCl)(OC(CCl)CCl)OC(CCl)CCl,AC50,[4],19800 nM (active)
same,outcome,[5],inactive
same,AC50,[14],12500 nM (active)
same,outcome,[1],inactive
O=C(CCCCCCCCc1cccnc1)N1CCC(C=C(c2ccccc2)c2ccccc2)CC1,outcome,[16],inactive
same,outcome,[8],inactive
Cc1ccc(C)c(O)c1,AC50,[17],9840 nM (active)
CC[C@H]1CC[C@H](NCc2cc3c(cc2OC)[C@H]2C[C@H]2C(=O)N3C)[C@H](c2ccccc2)N1,AC50,[6],1470 nM (active)
same,AC50,[8],12300 nM (active)
same,AC50,[9],835 nM (active)
same,AC50,[10],2310 nM (active)
